The structures appear in SMILES notation. Values without a mark were called inactive. Inconclusive results are not listed. Active and inactive are the calls of the source. The call rests on the fitted dose curve; in most records, active means well fitted curve in the direction sought with a large enough effect in the repeat runs; inconclusive means weak or mixed curves; inactive means no such curve, though single readings can be large; an effect the other way counts as inactive or inconclusive.

Test [1] can be described thus: A CellTox Green Cytotoxicity Assay to monitor cytotoxicity in HepG2 cells - 0 hour (AID 1224882). Further: nearly all actives have a fitted effect of over 35% in size. Further: potency means the concentration at half of the fitted maximal effect. In short, it runs like this:
(§1)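 Real-time, homogeneous cytotoxicity readout: dead-cell DNA staining by CellTox Green in HepG2 monolayers, fluorescence measured at timed intervals up to 40 h of continuous compound exposure.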

Test [2] in a line: A CellTox Green Cytotoxicity Assay to monitor cytotoxicity in HepG2 cells - 32 hour (AID 1224883). Further: nearly all actives have a fitted effect of over 50% in size. Further: potency means the concentration at half of the fitted maximal effect. In short, it runs like this:
as §1

Test [3] is described as follows: A CellTox Green Cytotoxicity Assay to monitor cytotoxicity in HEK293 cells - 8 hour (AID 1224884). Further: nearly all actives have a fitted effect of over 35% in size. Further: potency means the concentration at half of the fitted maximal effect. In short, it runs like this:
(§2)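 Cytotoxicity was tracked continuously in HEK293 cells by a DNA-binding dye excluded from viable cells. Compounds were transferred in DMSO 5 h after seeding; fluorescence was recorded at intervals up to 40 h.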

Test [4] in a line: qHTS RealTime-Glo MT Cell Viability Assay in HepG2 cells - 16 hour (AID 1224885). Further: nearly all actives have a fitted effect of over 50% in size. The method, boiled down:
(§3)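 Viability was tracked continuously by NanoLuc luminescence from prosubstrate reduced by living HepG2 cells, at successive time points over 40 h of compound exposure. Cells with reagent were preincubated 5 h at 37 °C before compound addition.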
In general terms: qHTS replaces the single test concentration by a dilution series.

A short description of test [5]: qHTS RealTime-Glo MT Cell Viability Assay in HEK293 cells - 24 hour (AID 1224886). Further: nearly all actives have a fitted effect of over 50% in size. Further: potency means the concentration at half of the fitted maximal effect. On activity change, negative = cytotoxicity: top concentration of the series differs between compounds. In short, it runs like this: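 Viability tracked continuously by luminescence as live cells reduce a prosubstrate for NanoLuc; HEK293 cells preincubated 5 h, compound-treated at 37 C, and read at 0, 8, 16, 24, 32 and 40 h.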
Test [6] can be described thus: qHTS RealTime-Glo MT Cell Viability Assay in HEK293 cells - 8 hour (AID 1224887). Further: nearly all actives have a fitted effect of over 50% in size. Further: potency means the concentration at half of the fitted maximal effect. On activity change, negative = cytotoxicity: top concentration of the series differs between compounds. In short, it runs like this:
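Nonlytic bioluminescent viability monitoring. HEK293 at 600 cells/well with reagent; 5 h settle; compound transfer by pintool; plates held at 37 C and read at set time points.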

The nature of test [7]: A CellTox Green Cytotoxicity Assay to monitor cytotoxicity in HEK293 cells - 16 hour (AID 1224888). Further: nearly all actives have a fitted effect of over 35% in size. Further: potency means the concentration at half of the fitted maximal effect. In short, it runs like this: as §2
Test [8] is described as follows: qHTS RealTime-Glo MT Cell Viability Assay in HepG2 cells - 0 hour (AID 1224889). Further: nearly all actives have a fitted effect of over 50% in size. The method, boiled down:
as §3

A short description of test [9]: A CellTox Green Cytotoxicity Assay to monitor cytotoxicity in HepG2 cells - 8 hour (AID 1224890). Further: nearly all actives have a fitted effect of over 45% in size. Further: potency means the concentration at half of the fitted maximal effect. In short, it runs like this:
as §1

Test [10] in a line: qHTS assay to identify small molecule antagonists of the estrogen receptor alpha (ER-alpha) signaling pathway using the BG1 cell line in the presence of 0.1 nM 17-beta-estradiol - cell viability counter screen (AID 1259241). Further: nearly all actives have a fitted effect of over 40% in size. The method, boiled down:
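Estradiol-stimulated (0.1 nM) VM7Luc4E2 cells exposed to compounds 22 hr; viability measured by fluorescence of cleaved CellTiter-Fluor substrate after 30 min.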
On the % scale 0 is the no-effect control and ±100 the full control effect.

As for `Nc1ccc([N+](=O)[O-])cc1[N+](=O)[O-]`, the Potency entry in [1], in test [2], in test [3], in test [4], in test [5] and in [6] was “inactive” in each case. Besides, the Potency result in test [7], in [8] and in test [9] was “inactive” each time.
For the compound `O=C1C(Cl)C(CCl)CN1c1cccc(C(F)(F)F)c1` (stereo unspecified), the Potency entry in test [1], in test [2], in test [3], in [4], in test [7] and in [8] was “inactive” each time. Further, the Potency result in test [9] and in [10] was “inactive” throughout. The Potency in [5] and in [6] was 24.5 µM (active) in each case.
Consider `ClCC(Br)CBr` (stereo unspecified), for which the Potency entry in [1], in [2], in [3], in test [4], in test [5] and in test [6] was “inactive” in each case. Moreover, the Potency entry in [7], in test [8], in test [9] and in [10] was “inactive” throughout.
Take `Cl/C=C\Cl`: the Potency entry in test [1], in test [2], in [3], in [4], in test [5] and in [6] was “inactive” in each case. Moreover, the Potency entry in test [7], in [8], in [9] and in [10] was “inactive” each time.
As to `C=CCN1CC[C@]23c4c5ccc(O)c4O[C@H]2C(=O)CC[C@@]3(O)[C@H]1C5`, the Potency result in test [1], in test [2], in test [3], in test [4], in test [5] and in [6] was “inactive” in each case. The Potency result in test [7], in [8], in test [9] and in test [10] was “inactive” throughout.
In the case of `Cc1ccc2ccccc2c1`, the Potency result in test [1], in test [2], in [3], in [4], in [5] and in test [6] was “inactive” in each case. Moreover, the Potency result in test [7], in test [8], in [9] and in [10] was “inactive” throughout.
On to `N#CCc1ccccc1`, for which the Potency result in [1], in [2], in test [3], in test [4], in [5] and in [6] was “inactive” each time. Further, the Potency result in test [7], in test [8], in test [9] and in test [10] was “inactive” each time.
Regarding `CCCCNP(N)(N)=S`, the Potency entry in test [1], in [2], in test [3], in test [4], in [5] and in [6] was “inactive” in each case. Moreover, the Potency result in [7], in test [8], in [9] and in test [10] was “inactive” in each case.
In the case of `CCOP(O)OCC`, the Potency result in [1], in [2], in test [3], in test [4], in test [5] and in [6] was “inactive” throughout. The Potency result in [7], in test [8], in [9] and in test [10] was “inactive” each time.
`C=CC(=O)OCCCCO`: the Potency result in test [1], in [2], in test [3], in test [4], in test [5] and in [6] was “inactive” in each case. In addition, the Potency entry in test [7], in test [8], in [9] and in test [10] was “inactive” each time.
Regarding `CCOS(C)(=O)=O`, the Potency entry in test [1], in test [2], in test [3], in test [4], in [5] and in test [6] was “inactive” each time. Further, the Potency entry in [7], in [8], in test [9] and in test [10] was “inactive” each time.
Consider `C=CC(=O)OCC(C)O` (stereo unspecified), for which the Potency entry in test [1], in test [2], in [3], in [4], in [5] and in test [6] was “inactive” each time. Also, the Potency entry in test [7], in test [8], in test [9] and in test [10] was “inactive” in each case.
For the compound `C=C(C#N)CCC#N`, the Potency result in test [1], in [2], in test [3], in test [4], in test [5] and in test [6] was “inactive” each time. Moreover, the Potency result in test [7], in test [8], in [9] and in test [10] was “inactive” in each case.
As for `C=CC(C)=O`, the Potency entry in [1], in [2], in test [3], in test [4], in test [5] and in test [6] was “inactive” in each case. For the same compound, the Potency result in [7], in test [8], in test [9] and in [10] was “inactive” in each case.
Consider `ClCc1ccccc1`, for which the Potency entry in test [1], in [2], in test [3], in test [4], in [5] and in test [6] was “inactive” in each case. In addition, the Potency result in [7], in test [8], in test [9] and in [10] was “inactive” throughout.
Regarding `COc1nn(C(=O)NS(=O)(=O)c2ccccc2OC(F)(F)F)c(=O)n1C`, the Potency in [1] is 39.9 µM (active); in test [2] it was 39.9 µM (active); in test [3], 31.7 µM (active); in test [7], 22.4 µM (active); in test [9], 39.9 µM (active). Besides, the Potency result in test [4], in [5], in test [6], in [8] and in test [10] was “inactive” in each case.
In the case of `CCN(C)N=O`, the Potency entry in test [1], in test [2], in [3], in test [4], in test [5] and in [6] was “inactive” each time. The Potency entry in [7], in test [8], in test [9] and in test [10] was “inactive” throughout.
For the compound `CCc1ccc(C(=O)NN(C(=O)c2cc(C)cc(C)c2)C(C)(C)C)cc1`, the Potency result in test [1], in test [2], in test [3], in [4], in test [5] and in [6] was “inactive” in each case. Also, the Potency entry in test [7], in test [8] and in [9] was “inactive” each time.
With `COCCOCCO`, the Potency entry in [1], in test [2], in [3], in test [4], in test [5] and in test [6] was “inactive” in each case. In addition, the Potency result in test [7], in test [8], in [9] and in test [10] was “inactive” throughout.
On to `CCCCCCCCOC(=O)c1ccc(C(=O)OCCCCCCCC)c(C(=O)OCCCCCCCC)c1`, for which the Potency result in [1], in [2], in test [3], in test [4], in test [5] and in test [6] was “inactive” throughout. The Potency entry in [7], in test [8], in test [9] and in [10] was “inactive” throughout.
For the compound `CC1CC(CC2CCC(N)C(C)C2)CCC1N` (stereo unspecified), the Potency entry in test [1], in [2], in test [3], in test [4], in [6] and in test [7] was “inactive” throughout. For the same compound, the Potency entry in test [8] was “inactive”. Moreover, the Potency in [5] is 44.4 µM (active).
For the compound `NCC(CC(=O)O)c1ccc(Cl)cc1` (stereo unspecified), the cytotoxicity in test [1] is 0.813% [at 0.29 µM]. Further, the cytotoxicity increase is -7.65% [at 0.29 µM] in test [2], -12.5% [at 0.29 µM] in [3] and -2.04% [at 0.29 µM] in [9]. The activity change, negative = cytotoxic in [4] was -0.45% [at 0.29 µM]. Further, the activity change, negative = cytotoxicity in test [5] is 4.3% [at 0.29 µM]; in test [6] it was 1.53% [at 0.29 µM]; in [8], -4.46% [at 0.29 µM]; in test [10], 0.211% [at 0.349 µM]. The activity change in test [7] was -9.31% [at 0.29 µM, active compounds read high].
Turning to `Brc1ccc(Oc2ccccc2)cc1`, the Potency result in test [1], in [2], in test [3], in [4], in test [5] and in test [6] was “inactive” each time. Further, the Potency result in [7], in test [8], in test [9] and in test [10] was “inactive” in each case.
For the compound `O=C(C(Cl)(Cl)Cl)C(Cl)(Cl)Cl`, the Potency result in test [1], in test [2], in test [3], in [4], in test [5] and in test [6] was “inactive” throughout. Also, the Potency result in test [7], in test [8], in [9] and in [10] was “inactive” throughout.

Source of the values: PubChem BioAssay (Tox21).
